Screening data from PubChem.
CHT PAM – allosteric activators of human choline transporter CHT; CHT-expressing cells, membrane potential dye, choline EC20; stronger effect = higher value; LV-AA mutant CHT in HEK293 cells; Q9GZV3; B-score at 10 µM; AID 488977; 310,000 compounds, 0.49% hits;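 active means initial fluorescence not abnormally high and integrated response B-score, plate-corrected, over 3 SD above library mean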
ANO1 activ – mouse TMEM16A channel activation, primary screen | Q8BHY3 | HEK293 TMEM16A/YFP-H148Q/I152L, iodide quench fluorescence; stronger effect = lower value | B-score at 10 µM | 340,000 compounds, 0.3% hits | AID 623877;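 active means fluorescence-ratio B-score plate-corrected deviation score at least 3 library SD below zero, with starting fluorescence score within 5 deviations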;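 further: channel opened by trigger with iodide after compound preincubation; score built on the fluorescence ratio of max minus min over baseline; more negative score means more quench and so TMEM16A activation or potentiation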
CHT block – human CHT choline transport inhibition. CHT-expressing cells, membrane potential dye, choline response; stronger effect = lower value. B-score at 10 µM. 310,000 compounds, 0.86% hits;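 active means B-score over 3 SD under the library average, and starting fluorescence ratio not unusually high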;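 further: choline stimulus applied at its EC90 after an EC20 pre-addition; B-score computed on integrated fluorescence ratio after choline addition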
ANO1 block – blocks the mouse calcium-activated chloride channel TMEM16A; HEK293 TMEM16A/YFP iodide influx fluorescence, ionomycin; 310,000 compounds, 1.2% hits; normalized B-score (activity score, 25-100; higher = stronger inhibition) at 10 µM; Q8BHY3; AID 588511;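 active means ratio plate-corrected score three or more library SD toward inhibition, starting fluorescence score within five deviations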;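 further: score derived from kinetic fluorescence span divided by baseline fluorescence per well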
TMEM16A reconf – TMEM16A (mouse) chloride channel inhibition, re-confirmation. shares compounds with ANO1 block. 2,300 compounds, 39% hits. HEK293 TMEM16A/YFP-H148Q, iodide quench fluorescence; ionomycin added to raise cell calcium. AID 652189. inhibition, % at 10 µM;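 active means mean duplicate percent inhibition, scaled so buffer wells are 0 and the reference blocker 100, over three buffer SD above buffer mean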
TMEM16A Ca cntr – alters calcium mobilization in TMEM16A HEK293 cells, counter-screen; TMEM16A/YFP HEK293, Fluo4 calcium mobilization; AID 652231; calcium response (% of ionomycin), % at 10 µM; 2,300 compounds, 2% hits; shares compounds with ANO1 block;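 active means duplicate-averaged calcium signal over 20% of the ionomycin maximum, relative to buffer baseline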;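 further: each well's signal is peak minus trough fluorescence divided by its pre-addition baseline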
Parental YFP cnt – acts in parental YFP-HEK293 cells lacking TMEM16A, counter-screen. shares compounds with ANO1 block. iodide YFP quench, ionomycin. YFP ratio F(max-min)/F0 at 10 µM. 2,300 tested, under 10 active;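 active means yellow fluorescent protein signal ratio exceeding the buffer control mean by over 5 SD of those controls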;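 further: ratio is mean of duplicate wells from kinetic YFP trace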
ClC-1 rat inh – blocks the rat ClC-1 voltage-dependent chloride channel | CHO ClC-1-YFP, iodide influx fluorescence quench; iodide control reads 0, buffer control 100 | ratio percent, % at 10 µM | shares compounds with ANO1 block | 2,300 tested, under 10 active;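 active means duplicate-mean ratio percent above the mean of iodide-only control wells, which defines zero, plus 5 of their SD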;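 further: higher percent means stronger block of ClC-1 iodide influx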
Numbers stand for hits. Only some compounds are listed: those with a hit (about 2.3% of all), similar ones and a draw of the others.

For COc1ccccc1C(=O)NCCC(=O)Nc1ccc(S(=O)(=O)N2CC(C)CC(C)C2)cc1 (stereo unspecified) the results were ANO1 activ inactive.
CCOC(=O)c1cc(C)n(S(=O)(=O)c2ccc(C)cc2)c1C was read as CHT PAM inactive, ANO1 activ inactive, CHT block inactive, ANO1 block 100, TMEM16A reconf 18%, TMEM16A Ca cntr inactive, Parental YFP cnt inactive and ClC-1 rat inh inactive.
For CCN(C(=O)COC(=O)CCOc1ccccc1C)c1c(N)n(Cc2ccccc2)c(=O)[nH]c1=O the results were ANO1 activ inactive.
For CCCc1ccc(Oc2c(-c3ccc(O)c(C)c3O)n[nH]c2C)cc1 the results were CHT PAM inactive, ANO1 activ inactive, CHT block inactive, ANO1 block 100, TMEM16A reconf inactive, TMEM16A Ca cntr inactive, Parental YFP cnt inactive and ClC-1 rat inh inactive.
`Cc1nn(-c2nc(-c3ccco3)cc(C(F)(F)F)n2)c(C)c1Br` gave CHT PAM inactive, ANO1 activ inactive, CHT block inactive, ANO1 block 25, TMEM16A reconf inactive, TMEM16A Ca cntr inactive, Parental YFP cnt inactive and ClC-1 rat inh inactive.
For Cc1csc2c(N3CCN(C(=O)c4ccc(C(C)(C)C)cc4)CC3)ncnc12 the results were CHT PAM inactive, ANO1 activ inactive, CHT block inactive, ANO1 block 100, TMEM16A reconf 36.5%, TMEM16A Ca cntr inactive, Parental YFP cnt inactive and ClC-1 rat inh inactive.
`Nc1ncnc2c1ncn2C1O[C@H](CO)[C@@H](O)[C@@H]1O` (stereo partly specified) gave CHT PAM inactive, ANO1 activ inactive, CHT block inactive and ANO1 block inactive.
Screening COC(=O)C1=C(C)N(CCCC(=O)O)C(=O)NC1c1ccc(-c2ccccc2)cc1 (stereo unspecified) returned CHT PAM inactive, ANO1 activ inactive, CHT block inactive, ANO1 block 100, TMEM16A reconf inactive, TMEM16A Ca cntr inactive, Parental YFP cnt inactive and ClC-1 rat inh inactive.
Screening COc1ccc(S(=O)(=O)N2CCN(c3ccc(C)cc3C)CC2)cc1OC returned CHT PAM inactive, ANO1 activ inactive, CHT block inactive, ANO1 block 25, TMEM16A reconf 26%, TMEM16A Ca cntr inactive, Parental YFP cnt inactive and ClC-1 rat inh inactive.
`CC(C)OC(=O)c1c(NS(=O)(=O)c2ccccc2)sc2c1CCCC2` gave CHT PAM inactive, ANO1 activ inactive, CHT block inactive, ANO1 block 100, TMEM16A reconf 72%, TMEM16A Ca cntr inactive, Parental YFP cnt inactive and ClC-1 rat inh inactive.
Screening O=C(Nc1ccnn1C1CCN(C/C=C/c2ccccc2)CC1)c1ccccc1Cl returned CHT PAM inactive, ANO1 activ inactive, CHT block inactive and ANO1 block inactive.
Screening CC1(C)Cc2c(c(-c3ccco3)nc3sc4c(NCCN5CCOCC5)ncnc4c23)CO1 returned CHT PAM inactive, ANO1 activ inactive, CHT block inactive and ANO1 block inactive.
CCC1(C)Cc2c(sc3nc(NC)n(C)c(=O)c23)CO1 (stereo unspecified) was read as CHT PAM inactive, ANO1 activ inactive, CHT block inactive, ANO1 block 25, TMEM16A reconf inactive, TMEM16A Ca cntr inactive, Parental YFP cnt inactive and ClC-1 rat inh inactive.
Screening COc1ccc(O)c(C(=O)c2coc(=N)c(C(=O)Nc3ccc(SC(F)F)cc3)c2)c1 returned CHT PAM inactive, ANO1 activ inactive, CHT block inactive, ANO1 block inactive, TMEM16A reconf inactive, TMEM16A Ca cntr inactive, Parental YFP cnt inactive and ClC-1 rat inh inactive.
`CCNC(=O)C1CC(=O)N(c2ccc(Br)cc2)C1` (stereo unspecified) gave CHT PAM inactive, ANO1 activ inactive, CHT block inactive, ANO1 block inactive, TMEM16A reconf inactive, TMEM16A Ca cntr inactive, Parental YFP cnt inactive and ClC-1 rat inh inactive.
For OCCNc1nc(-c2ccccc2)nc2ccccc12 the results were CHT PAM inactive, ANO1 activ inactive, CHT block inactive and ANO1 block inactive.
Screening COc1ccc2c(c1O)C(=O)c1ccccc1C2=O returned CHT PAM inactive, CHT block inactive and ANO1 block inactive.
`Cc1nc(C)c(-c2csc(Nc3cccc(O)c3)n2)s1` gave CHT PAM inactive, ANO1 activ inactive, CHT block inactive, ANO1 block 100, TMEM16A reconf 38.0%, TMEM16A Ca cntr inactive, Parental YFP cnt inactive and ClC-1 rat inh inactive.
For COCCCN(Cc1cccs1)S(=O)(=O)c1csc(C(N)=O)c1 the results were CHT PAM inactive, ANO1 activ inactive, CHT block inactive and ANO1 block inactive.
Screening CCOc1ccc([C@@H]2CC=C(C(=O)O)[C@H](c3ccc(F)cc3)N2S(=O)(=O)c2ccc(C)cc2)cc1 returned CHT PAM inactive, ANO1 activ inactive, CHT block inactive and ANO1 block inactive.
`Cc1cc(C)n(C2CC(=O)N(c3ccc(C)c(Cl)c3)C2=O)n1` (stereo unspecified) gave CHT PAM inactive, ANO1 activ inactive, CHT block inactive and ANO1 block inactive.
For COc1ccc(C(CNC(=O)c2c(C)nn(Cc3ccc(C)cc3)c2Cl)N2CCOCC2)cc1 (stereo unspecified) the results were ANO1 activ inactive.
Screening Cc1ccc(C)c(CSc2nnc([C@@H](N)C(C)C)o2)c1 returned CHT PAM inactive, ANO1 activ inactive, CHT block inactive, ANO1 block 100, TMEM16A reconf inactive, TMEM16A Ca cntr inactive, Parental YFP cnt inactive and ClC-1 rat inh inactive.
`CCOc1cc(/C=N/N=C(/N)c2nonc2N)cc(Br)c1OCc1ccc(Cl)cc1` gave CHT PAM inactive, ANO1 activ inactive, CHT block inactive, ANO1 block 100, TMEM16A reconf inactive, TMEM16A Ca cntr inactive, Parental YFP cnt inactive and ClC-1 rat inh inactive.
For CCCc1ccc(C(=O)NC(=O)c2ccccc2O)cc1 the results were CHT PAM inactive, ANO1 activ inactive, CHT block inactive, ANO1 block 100, TMEM16A reconf 34%, TMEM16A Ca cntr 22%, Parental YFP cnt inactive and ClC-1 rat inh inactive.
Cc1nn(C2CCS(=O)(=O)C2)c2nc(C3CC3)cc(C(=O)Nc3cccc(C#N)c3)c12 (stereo unspecified) was read as ANO1 activ inactive.
`Cc1ccc(S(=O)(=O)CC(=O)Nc2ncc([N+](=O)[O-])s2)cc1` gave CHT PAM inactive, ANO1 activ inactive, CHT block inactive, ANO1 block 25, TMEM16A reconf 38%, TMEM16A Ca cntr inactive, Parental YFP cnt inactive and ClC-1 rat inh inactive.
Cc1cc(Cl)cc2c1NC(=O)[C@]21[C@@H]2C(=O)N(Cc3ccccc3)C(=O)[C@@H]2[C@@H]2CCCN21 was read as CHT PAM inactive, ANO1 activ inactive, CHT block inactive, ANO1 block 25, TMEM16A reconf inactive, TMEM16A Ca cntr inactive, Parental YFP cnt inactive and ClC-1 rat inh inactive.
